Results from PubChem BioAssay AID463173 (ICCB-Longwood Screening Facility, Harvard Medical School, 2010).
Hit rate of the full screen: of about 52,000 compounds, about 4,300 (8.3%) were called active. Cut-off read from the data, not from the text of the source: active = survival mostly below about 52% (no sharp cut-off); inactive = mostly above about 56%. For the sample, actives were picked, then their nearest neighbours and some compounds at random.

What follows are compounds tested on DeltatarO mutant (assay: growth inhibition of S. aureus wild type versus tarO mutant, primary screen, teichoic acid synthesis inhibitors, RN4220, OD600 (AID 463173)). Conditions: OD600, 18 h, active compounds read low, screened at 18.75 µg/mL (by protocol).
With `Nc1nnc(SCC(=O)C2CC2)s1` the survival was 80% (inactive). In the case of `CCCn1c(CCCNC(=O)c2ccccc2OC)nc2ccccc21`, the survival is reported as 111% (inactive). In the case of `Cc1cc2c(cc1S(=O)(=O)N(C)CC(=O)Nc1cccc(C#N)c1)OCC(=O)N2`, the survival is reported as -2% (active). `COc1ccc2c(c1)c(=O)c(S(=O)(=O)c1ccccc1)cn2CC(=O)Nc1ccc(C)c(Cl)c1` was tested, and the survival was 97% (inactive). `COc1ccc(-c2csc(-c3c(N)c(C(=O)c4ccccc4)n4ccccc34)n2)cc1OC` was tested, and the survival was 43% (active). In the case of `COc1ccc(OC)c(NC(=O)CSc2c3c(nc4ccccc24)CCCC3)c1`, the survival is reported as 93% (inactive). `COc1cccc(NC(=O)C(=O)NCCc2csc(-c3ccc(C(F)(F)F)cc3)n2)c1` was tested, and the survival was 94% (inactive). For `CCOc1ccc(NC(=O)CSC2=Nc3ccccc3C3=NC(CC(=O)NCc4ccco4)C(=O)N23)cc1` (stereo not drawn), the survival was 69% (inactive). In the case of `CCOc1ccc(S(=O)(=O)Nc2ccc3oc4c(c3c2)CC(C)CC4)cc1` (stereo not drawn), the survival is reported as 44% (inactive). In the case of `COc1ccc2cc(-c3nc(Cl)c4c5c(sc4n3)CC(C)CC5)c(=O)oc2c1` (stereo not drawn), the survival is reported as 77% (active). For `CN(C1CCCCC1)S(=O)(=O)c1ccc(C(=O)Nc2sc3c(c2C(N)=O)CC(C)(C)NC3(C)C)cc1`, the survival was 84% (inactive). With `O=C(CSc1nc(-c2cccc(F)c2)[nH]c1-c1ccccc1)Nc1ccc2c(c1)OCCO2` the survival was 94% (inactive). With `COc1ccccc1C(=O)NC1(C(F)(F)F)C(=O)Nc2c1c(=O)[nH]c(=O)n2-c1ccc(F)cc1` (stereo not drawn) the survival was 190% (inactive). With `CCc1ccccc1N1CC(c2nc3ccccc3n2CC(C)C)CC1=O` (stereo not drawn) the survival was 78% (inactive). `COc1ccc(OC)c(NC(=O)CSC2=Nc3ccccc3C3=NC(CCC(=O)NCCc4ccccc4)C(=O)N23)c1` (stereo not drawn) was tested, and the survival was 80% (inactive). For `COCCNC(=O)c1cc2n(n1)CCCN(Cc1ccc(C)cc1)C2=O`, the survival was 78% (inactive). In the case of `Cc1ccccc1OC(=O)CSc1nnc(-c2ccc(F)cc2)o1`, the survival is reported as 63% (inactive). For `COc1cc([N+](=O)[O-])ccc1NC(=O)N1CCC2(CC1)Nc1cc(F)ccc1-n1cccc12`, the survival was 46% (active). With `CCOC(=O)C1=C(CN2CCN(c3ccc(Cl)cc3)CC2)NC(=O)NC1c1ccc(F)cc1` (stereo not drawn) the survival was 70% (inactive). In the case of `Cc1cc(Nc2cccc(Cl)c2)nc2ccc(NC(=O)c3cccnc3)cc12`, the survival is reported as 91% (inactive). For `CCOC(=O)c1c(C)oc2nc(C)nc(Nc3ccc(CC)cc3)c12`, the survival was 115% (inactive). With `CCn1cc(S(=O)(=O)c2cccc(C)c2)c(=O)c2cc(F)c(N3CCCC(C)C3)cc21` (stereo not drawn) the survival was 84% (inactive). For `COc1cc(SC)ccc1C(=O)N1CCn2c3c(c4cc(C)ccc42)CCCC31` (stereo not drawn), the survival was 70% (inactive). For `Cc1ccc(NC(=O)CSc2nc3ccccc3nc2N2CCOCC2)cc1`, the survival was 54% (inactive). In the case of `Cc1c(Cl)cccc1NC(=O)c1ccc2c(c1)CCN2S(=O)(=O)c1ccccc1`, the survival is reported as 39% (active). `O=C(CS(=O)(=O)c1nc(-c2ccc(Cl)cc2)cn1-c1ccccc1)Nc1ccc(F)cc1F` was tested, and the survival was 50% (active). For `COc1ccc2nc(N3CCN(C(=O)c4ccco4)CC3)sc2c1`, the survival was 88% (inactive). `CC(CN)(NS(=O)(=O)c1ccccc1)c1ccccc1` (stereo not drawn) was tested, and the survival was 84% (inactive). In the case of `CCOC(=O)c1cc(-c2ccc(F)cc2)n(CCC(=O)Nc2ccccc2OC)c1C`, the survival is reported as 101% (inactive). For `Cc1ccc(-c2[nH]c3ccccc3c2SCCNC(=O)c2ccc(S(=O)(=O)N(C)C)cc2)cc1`, the survival was 105% (inactive). `Cc1ccc(OCCCn2c(-c3ccc(Cl)cc3)nc3ccccc3c2=O)cc1C` was tested, and the survival was 58% (inactive). With `O=C(NCCCN=C1NS(=O)(=O)c2ccccc21)c1ccncc1` the survival was 85% (inactive). With `O=C(CSc1n[nH]c(-c2ccccc2Cl)n1)NCc1ccc(F)cc1` the survival was -4% (active). For `COc1ccc(NC(=O)CSc2nc3cc(OC)c(OC)cc3c3nc(-c4ccccc4)nn23)cc1Cl`, the survival was 123% (inactive). For `COc1ccccc1-c1nc(SCC(=O)c2ccc(Cl)cc2)n[nH]1`, the survival was 175% (inactive). In the case of `CCN(CC)c1ccc2cc(C(=O)Nc3ccc(NC(C)=O)cc3)c(=O)oc2c1`, the survival is reported as 94% (inactive). With `CCOC(=O)c1c(-c2ccccc2)oc2ccc(OCc3ccccc3Br)cc12` the survival was 38% (active). In the case of `CCN(CCCNC(=O)c1cc2c(Cl)nc3ccccc3c2s1)Cc1ccccc1`, the survival is reported as 94% (inactive).
